PP1 inh = PP1-alpha (human) inhibition in PP5 counter-screen; P62136; purified PP1alpha, OMFP fluorescence; inhibition, % at 6.7 µM; 320,000 compounds, 0.9% hits; AID 2235;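 active = inhibition above the mean inhibition of all tested compounds plus 3 SD, computed separately for each screening campaign, cut at about 15% in these data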
NadD block = NadD (S. aureus) enzyme inhibition; purified NadD enzyme, colorimetric absorbance read-out; inhibition, % at 20 µM; 360,000 compounds, 0.78% hits; in the data active = inhibition above about 26%
PP5 inh = PP5 (human) phosphatase inhibition. purified PP5c, OMFP substrate fluorescence. inhibition, % at 6.7 µM. 320,000 compounds, 0.18% hits;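 active = inhibition above the campaign's mean inhibition across all tested compounds plus 3 SD, cut at about 9.5% in these data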;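 note: 0% = DMSO only and 100% = 100 µM cantharidin control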
PREPL inhibitor = human PREPL enzyme inhibition. Q4J6C6. AID 2751. 320,000 compounds, 0.68% hits. inhibition, % at 5.96 µM. recombinant PREPL, fluorescence polarization activity-based probe;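 note: 0% = enzyme with DMSO and 100% = wells lacking enzyme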
Target sequence (Q4J6C6 whole entry, looked up): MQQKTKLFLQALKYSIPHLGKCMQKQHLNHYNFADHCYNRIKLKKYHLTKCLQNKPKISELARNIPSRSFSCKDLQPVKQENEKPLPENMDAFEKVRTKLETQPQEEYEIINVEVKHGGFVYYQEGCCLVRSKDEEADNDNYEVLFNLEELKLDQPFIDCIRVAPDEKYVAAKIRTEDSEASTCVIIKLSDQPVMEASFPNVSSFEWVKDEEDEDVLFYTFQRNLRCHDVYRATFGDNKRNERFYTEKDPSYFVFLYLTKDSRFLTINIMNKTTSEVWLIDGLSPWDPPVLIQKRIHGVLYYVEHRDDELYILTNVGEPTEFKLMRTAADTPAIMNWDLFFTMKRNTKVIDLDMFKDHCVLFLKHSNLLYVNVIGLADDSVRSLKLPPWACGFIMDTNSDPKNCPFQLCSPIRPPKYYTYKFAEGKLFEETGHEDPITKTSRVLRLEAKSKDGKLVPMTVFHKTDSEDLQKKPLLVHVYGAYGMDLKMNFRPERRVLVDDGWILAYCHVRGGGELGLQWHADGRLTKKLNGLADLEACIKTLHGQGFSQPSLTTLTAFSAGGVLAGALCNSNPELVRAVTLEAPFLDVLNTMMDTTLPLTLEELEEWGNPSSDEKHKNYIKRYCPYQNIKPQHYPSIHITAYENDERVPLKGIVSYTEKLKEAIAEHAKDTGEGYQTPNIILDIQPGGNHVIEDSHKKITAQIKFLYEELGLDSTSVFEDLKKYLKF
Rpn11 block = blocks the human proteasome subunit Rpn11; O00487; human 26S proteasome, Ub4-pepOG fluorescence polarization; 20S core pre-blocked with epoxomicin; inhibition, % at 20 µM; 360,000 compounds, 0.59% hits;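 active = inhibition at 20 µM, scaled to each plate's controls, above about 33%, limit read from the data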
PREPL confirm = confirmation of human PREPL enzyme inhibitors. shares compounds with PREPL inhibitor. 2,000 compounds, 67% hits. inhibition, % at 5.96 µM. recombinant PREPL, fluorescence polarization activity probe. AID 2803;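 note: 0% = protein with DMSO and 100% = wells lacking protein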
Active calls of the source: *; / = not tested or not shown. Hits are enriched below; roughly 2.4% of the tested compounds scored in any of these assays. Cut-off read from the data, not from the text of the source, unless noted: active = inhibition above about 43%; inactive = the rest.

SMILES	PP1 inh	NadD block	PP5 inh	PREPL inhibitor	Rpn11 block	PREPL confirm
O=C(C1CCC(=O)N(C2CCCC2)C1)N1CCC(Oc2ccccc2Cl)CC1 (stereo not drawn)	-2	2	1	32	1	/
Nc1[nH]n(-c2ccccc2)c(=O)c1N=Nc1ccc2c(c1)OCO2	-3	-2	4	45*	5	47*
CC(C)=C1SC(N2CCN(c3ccc(Cl)cc3)CC2)=NC1=O	-2	-2	2	50*	-2	48*
O=C(COC(=O)c1ccccc1SCC(=O)N1CCCC1)NCc1ccc(F)cc1	/	4	/	/	3	/
Cc1ccc(C(=O)c2coc3ccc(O)c(CN4CCN(C)CC4)c23)cc1	6	-4	3	44*	3	43
COc1cccc(C(=O)CN2C(=O)C(C)(C)Oc3ccc(C(=O)N4CCOCC4)cc32)c1	3	-2	2	13	-1	/
C=C1c2cccc(O)c2C(=O)C2C(=O)[C@]3(O)C(=O)C(C(N)=O)C(=O)[C@@H](N(C)C)[C@@H]3[C@@H](O)[C@H]12 (stereo partly drawn)	/	10	/	62*	22	2
O=C(C1CCN(c2ncnc3c2nc2n3CCCCC2)CC1)N1CCN(c2ccccc2F)CC1	1	2	0	44*	-1	43
COc1cccc(C2CC(c3ccc(C)cc3)Nc3nc(N)nn32)c1 (stereo not drawn)	-5	6	3	49*	4	51*
COc1ccccc1-c1nnc2sc(-c3ccc(N(C)C)cc3)nn12	1	-2	3	52*	-11	48*
O=C(C1=C[C@@H](c2ccc(Br)cc2)C[C@@H](OCc2ccc(CO)cc2)O1)N1CCOCC1	-1	-6	0	44*	3	51*
CCN(CC(=O)NCCCN1CCOCC1)S(=O)(=O)c1ccc(F)cc1	-4	4	-1	-2	-6	/
CCC(C)(C)NC(=O)CN(Cc1ccccc1Cl)C(=O)CCC(=O)Nc1cc(C)ccn1	1	0	-2	4	2	/
COc1ccc2noc3c2c1C(=O)c1ccccc1-3	-69	0	-65	50*	-222	35
COc1cc(COCC(O)CN2C(C)CCCC2C)cc(OC)c1OC (stereo not drawn)	-2	2	-1	-6	1	/
O=C(C1=C[C@@H](c2ccc(C(F)(F)F)cc2)C[C@@H](OCc2ccc(CO)cc2)O1)N1CCN(Cc2ccccc2)CC1	4	3	7	52*	2	57*
CC[C@@H](C)[C@@H]1CN([C@@H](C)CN2CCC[C@H]2CN2C(N)=NC[C@@H]2Cc2ccccc2)C(=N)N1CCCC1CCCC1	/	7	/	44*	-12	50*
COc1ccc(CNC(=O)C2CCCN(S(=O)(=O)c3ccc(-n4cnnn4)cc3)C2)cc1 (stereo not drawn)	-2	-5	0	-5	0	/
C=C(C)CN=C1SC(C(=O)Nc2sc3c(c2C(=O)OC)CCC3)C(N)=C1C(N)=O (stereo not drawn)	1	12	2	20	17	/
CC1(OC(=O)C2CCCC2)C(=O)C=C2C=C(c3ccsc3)N(CC3CC3)C=C2C1=O (stereo not drawn)	1	0	-7	43*	8	7
CC(C)OC(=O)c1cc2c(ccn2-c2ccc(F)cc2)n1CC(=O)N1CCN(C(=O)c2ccco2)CC1	1	-8	4	47*	4	48*
COc1cc(O)c(C(CC(=O)N2CCN(c3ccccc3)CC2)c2ccc(N(C)C)cc2)c(OC)c1 (stereo not drawn)	2	-2	4	54*	2	48*
O=C(c1ccc(F)cc1)c1cn[nH]c1-c1ccccc1O	-1	2	3	3	-5	/
N#CCCN(C(=O)COC(=O)CSc1ccc(Cl)cc1)c1ccccc1	/	-2	/	50*	4	39
O=C(C1=C[C@H](c2ccc(Br)cc2)C[C@H](OCc2ccc(CO)cc2)O1)N1CCOCC1	-6	0	2	43*	4	43
SMILES	PP1 inh	NadD block	PP5 inh	PREPL inhibitor	Rpn11 block	PREPL confirm
COc1ccc(C2=CCN3CCCCC3C2)c(-c2ccc(OC)c(OC)c2)c1 (stereo not drawn)	/	2	/	47*	17	43
Cc1c(C)c2c(OCC(=O)NCC3CCC(C(=O)O)CC3)cc3c(c2oc1=O)CCC(C)(C)O3 (stereo not drawn)	/	7	/	/	0	/
Cc1sc2nc(COC(=O)c3ccc(O)cc3)[nH]c(=O)c2c1C	1	-1	2	-13	1	/
Cc1ccc(NC(=O)CN(C)C(=O)/C=C/c2cccs2)cc1	1	-2	1	3	0	/
O=c1c2c3c(sc2nc(NCCO)n1CCc1ccccc1)CCCCC3	3	2	7	164*	9	40
CC(C)(C)[C@H]1COC(=O)[C@@H](Cc2ccc(F)cc2)CC/C=C/C[C@@H](CC(=O)N[C@H](CO)Cc2ccccc2)C(=O)N1	/	-12	/	47*	-1	41
CCOC(=O)N1CCN(C(=O)Cn2nc(C)n3nc(-c4ccccc4)cc3c2=O)CC1	-3	0	3	14	4	/
COC(=O)c1ccc(Sc2ccc(C)cc2)c(N)c1	-1	16	0	14	8	/
O=C(CCl)Nc1cn(-c2ccccc2)nc1-c1ccc(F)cc1	7	-9	0	13	4	/
CN(C)c1ccc(/C=C(\C#N)C(=O)c2ccccc2)cc1	-2	-3	1	7	/	/
c1ccc(C(c2nnnn2Cc2ccco2)N2CCN(c3nc4ccccc4s3)CC2)cc1 (stereo not drawn)	4	6	2	44*	8	41
CC(=O)N1CCN(c2ccc(OC[C@H]3CO[C@](Cn4ccnc4)(c4ccc(Cl)cc4Cl)O3)cc2)CC1	0	8	5	61*	-3	64*
O=C(CC[C@H]1O[C@@H](n2ccc(=O)[nH]c2=O)[C@H](O)[C@@H]1O)NCC1CCCO1 (stereo partly drawn)	/	-5	/	/	-12	/
O=C([O-])c1ccccc1-[n+]1c(-c2ccccc2)cc(-c2ccccc2)cc1-c1ccccc1	2	3	3	56*	-7	46*
COc1ccc(N2CC(C(=O)N[C@@H](C)C(=O)NCc3ccccc3OC)CC2=O)cc1 (stereo partly drawn)	-2	8	1	0	3	/
CCOc1cc(/C=C2/C(=N)N3C(=NC2=O)SN=C3S(C)(=O)=O)ccc1OC(=O)c1ccco1	-2	3	2	52*	62*	71*
COc1ccc2c(CC(=O)Nc3ccc(N4CCOCC4)cc3)coc2c1	-4	4	-3	54*	-2	60*
CC(=O)Nc1ccc(C(=O)OCC(=O)Nc2c(C)n(C)n(-c3ccccc3)c2=O)cc1	/	1	/	8	0	/
CC(C)n1cc(CN2CCC(C(=O)Nc3ccc(Oc4ccccc4F)cc3)CC2)cn1	-4	-4	3	5	0	/
Nc1cc(N)cc(-c2nc3ccccc3[nH]2)c1	5	-1	0	49*	9	13
Cc1ccc(/C=C/C(=O)Nc2ccc(N(C)C)cc2)o1	8	5	0	48*	6	42
